System: MARK2
Details: concentration: 1 μM,replicates: in singlicate; n = 1
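Also: KINOMEscan kinase panel screen.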

Compound | %Inh [%]
CCN(CC)CCOc1ccc(Nc2ncc3cc(-c4c(Cl)cccc4Cl)c(=O)n(C)c3n2)cc1 [SB-601273] | 87
CNC(=O)c1ccccc1Sc1ccc2c(/C=C/c3ccccn3)n[nH]c2c1 | 35
C[C@@H](Oc1cc(-c2cnn(C3CCNCC3)c2)cnc1N)c1c(Cl)ccc(F)c1Cl | 0
Cl.Cl.NC[C@H](CC1CCCCC1)NC(=O)c1cc(Br)c(-c2ccnc3[nH]ccc23)s1 [GSK1581427] | 25
C=CC(=O)Nc1cc2c(Nc3ccc(F)c(Cl)c3)ncnc2cc1OCCCN1CCOCC1 [GW781483] | 9
COc1ccc(C[C@@H](CN)NC(=O)c2cc(Br)c(-c3ccnc4[nH]ccc34)s2)cc1.Cl.Cl [GSK1389063] | 54
Cc1cc(C(=O)Nc2ccc(Oc3ccc4nc(NC(=O)C5CC5)cn4n3)cc2)nn1-c1ccccc1 | 3
CCN(CC)CCCCNc1ncc2cc(-c3c(Cl)cccc3Cl)c(NC(=O)NC(C)(C)C)nc2n1 | 23
CN(C)CC(O)COc1ccc(Nc2nccc(-c3cnn4nc(N5CCOCC5)ccc34)n2)cc1 (stereo not drawn) [GW767488] | 20
Cc1ccc(-n2nc(C(C)(C)C)cc2NC(=O)Nc2ccc(OCCN3CCOCC3)c3ccccc23)cc1 [GW839464] | 21
CC(C)N1C(=O)Cc2cc(Nc3ncc(C(F)(F)F)c(NCc4cccc(S(C)(=O)=O)c4)n3)ccc21 | 38
C[C@H]1Oc2cc(cnc2N)-c2c(nn(C)c2C#N)CN(C)C(=O)c2ccc(F)cc21 | 9

From article PMC5540273 (PLoS ONE, 2017)
